Assay outcomes from PubChem.
A selection: hits, their analogues and other compounds. The true share with any hit is near 5.9%.
HepG2 tox – HepG2 cytotoxicity, counter-screen for TGF-b inhibitors; 410,000 tested, 0.76% active; Potency, µM (doses to about 46.1 µM), most hits filed as cytotoxic; HepG2 CAGA-GFP viability, ATP luminescence, 18 h; AID 588856
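HepG2 CAGA-GFP cells (1000/well, DMEM with 1% FBS) received compound, then TGF-beta at 500 pg/mL final, and were incubated 18 hours at 37 degrees C. Viability was read by CellTiter-Glo luminescence. Media-only wells were set as complete cell-killing and DMSO as no toxicity.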
ATXN2 expr inh – ATXN2 expression inhibition; HEK-293 ATXN2-luciferase reporter, luminescence, 24 h; Potency, µM (doses to about 57 µM), actives largely listed as inhibitors; 360,000 tested, 0.72% active; further: nearly all actives have a fitted effect of over 55% in size
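qHTS (up to 57 uM final) was run with 24 h compound exposure of reporter cells at 37 °C. Each well was multiplexed: SteadyGlo luminescence measured ATXN2-luciferase expression after a fluorogenic Gly-Phe-AFC viability readout (25 uM final).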
KB-V1 cytotox – KB-V1 MDR subline cytotoxicity; KB-V1 MDR cells viability, CellTiter-Glo, 72 h; Potency, µM (doses to about 46.1 µM), most hits filed as cytotoxic; 400,000 tested, 3.4% active; AID 1347076; further: nearly all actives have a fitted effect of over 60% in size
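Readout: CellTiter-Glo luminescence, 10 min after addition. Cells: KB-V1 MDR subline, 72 h at 37 degrees C with compound. Analysis: corrected, normalized data fitted to concentration-effect curves.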
KB-3-1 tox – KB-3-1 parental cell cytotoxicity; Potency, µM (top dose mostly 46.1 µM), most hits filed as cytotoxic; KB-3-1 viability, CellTiter-Glo ATP luminescence, 72 h; 400,000 tested, 1.4% active; further: nearly all actives have a fitted effect of over 60% in size
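72 h, 37 °C compound treatment of KB-3-1 parental cells; CellTiter-Glo added, 10 min, luminescence read. Data corrected against DMSO-only plates and normalized before curve fitting.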
S2 tox – reduces viability in counter-screen for ATXN expression inhibitors; Potency, µM (series often up to 56.7 µM), most hits filed as cytotoxic; AID 651635; 400,000 tested, 0.49% active; S2 cells (HEK-293 line with an ATXN2-luciferase reporter) viability, CellTiter-Fluor protease fluorescence, 24 h; further: nearly all actives have a fitted effect of over 40% in size
TGFb SMAD3 inh – TGF-b pathway inhibition | HepG2 CAGA-GFP TGF-b/SMAD3 reporter, GFP fluorescence, 18 h; TGF-beta stimulated, 500 pg/mL final | Potency, µM (series often up to 46.1 µM), hits mostly inhibitors | 410,000 tested, 1.2% active | AID 588855; further: nearly all actives have a fitted effect of over 65% in size
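Inhibition was scored as loss of TGF-beta-induced (500 pg/mL final, 18 hours, 37 degrees C) GFP in HEPG2 cells carrying a CAGA-GFP reporter, in DMEM with 1% FBS. Well GFP was summed per cell; Activity was normalised to unstimulated and stimulated DMSO wells, then concentration-response fitting.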
Large screens that a line does not name were inactive; ! = not active in a repeat. The call rests on the fitted dose curve; in most records, active means well fitted curve in the direction sought with a large enough effect; inconclusive means small, poorly fitted or top-dose-only effect, or another doubt; inactive means no such curve, though single readings can be large; an effect the other way counts as inactive or inconclusive.

Clc1ccc2c(N/N=C/c3ccc(Br)cc3)ccnc2c1	KB-3-1 tox inconclusive, S2 tox inconclusive
CCOC(=O)c1ccc(N2C(=O)c3[nH]nc(-c4ccc(OC)cc4)c3C2c2ccc(C)cc2)cc1 (stereo not given)	ATXN2 expr inh inconclusive, KB-V1 cytotox 18.4µM, KB-3-1 tox inconclusive, S2 tox inconclusive, TGFb SMAD3 inh 25.1µM
Cc1cc(C)nc(N/N=C/c2ccccc2Cl)n1	none (no result: ATXN2 expr inh)
COC(=O)c1ccc(Oc2nc(C)cc(Oc3ccccc3)n2)cc1	none
O=C(COc1ccccc1)Nc1ccccc1C(=O)OCc1cc(=O)n2nc(C3CC3)sc2n1	none
O=[N+]([O-])c1cccc(-c2cc(-c3cc(Br)ccc3O)[nH]n2)c1	ATXN2 expr inh inconclusive, KB-V1 cytotox 21µM, KB-3-1 tox 21µM, TGFb SMAD3 inh inconclusive
Cc1ccc(C)c(NC(=O)N2CCN3CCCCC3C2)c1 (stereo not given)	none (no result: ATXN2 expr inh, KB-V1 cytotox, KB-3-1 tox, S2 tox)
Oc1ccccc1C(Nc1nccs1)c1ccc2cccnc2c1O (stereo not given)	ATXN2 expr inh 7.1µM, KB-V1 cytotox 12µM, KB-3-1 tox 2.3µM, TGFb SMAD3 inh inconclusive
C=CCNC(=O)/C(C#N)=C/c1c(N(Cc2ccccc2)Cc2ccccc2)nc2ccccn2c1=O	KB-V1 cytotox 18.4µM, S2 tox inconclusive
O=C(NCC1OCCc2ccccc21)c1ccc(NC(=O)c2cccc(Br)c2)cc1 (stereo not given)	KB-V1 cytotox 2.6µM, S2 tox inconclusive
CC1(c2cccc3ccccc23)OC(=O)c2ccccc21 (stereo not given)	KB-V1 cytotox 18µM, KB-3-1 tox inconclusive
CCC(=O)N1CCc2cc(Br)cc(S(=O)(=O)CCC(=O)NCc3ccccc3)c21	KB-V1 cytotox inconclusive
Cn1cc(C(=O)NC2CCCCC2)c(=O)c2cc(S(=O)(=O)N3CCCC3)ccc21	KB-V1 cytotox 9.2µM
CCn1c(CN2CCC(C)CC2)nc2cc(S(=O)(=O)N3CCCCC3)ccc21	KB-V1 cytotox inconclusive, S2 tox inconclusive (no result: ATXN2 expr inh)
Cc1ccc2c(CC(=O)N3CCOc4ccc(CN5CCOCC5)cc4C3)cc(=O)oc2c1	none (no result: HepG2 tox, ATXN2 expr inh, KB-V1 cytotox, KB-3-1 tox, TGFb SMAD3 inh)
CCCc1nn(C)c(C(=O)Nc2ccc(Cl)cc2)c1Cl	none (no result: S2 tox)
O=C(CCC(=O)N1CCSc2ccccc21)NCc1ccccc1Cl	none (no result: ATXN2 expr inh, KB-V1 cytotox, KB-3-1 tox, S2 tox, TGFb SMAD3 inh)
COc1ccc(S(=O)(=O)CC(=O)c2cc3cc(Br)ccc3oc2=O)cc1	KB-V1 cytotox inconclusive, TGFb SMAD3 inh 13µM (no result: ATXN2 expr inh)
COCCC1CCCCN1Cc1nc(N2CCCC2)c2cc(OC)c(OC)cc2n1 (stereo not given)	none (no result: HepG2 tox, ATXN2 expr inh, KB-V1 cytotox, KB-3-1 tox, TGFb SMAD3 inh)
Cc1cccc(N2C(=O)CS(=O)(=O)C23C(=O)N(C)c2ccccc23)c1 (stereo not given)	KB-V1 cytotox inconclusive
Cn1cnnc1Sc1ccc(CN2CCOc3ccc(C4=CCCCC4)cc3C2)o1	none (no result: HepG2 tox, ATXN2 expr inh, KB-V1 cytotox, KB-3-1 tox, TGFb SMAD3 inh)
COc1cc(Cl)c(NC(=O)c2cc(S(=O)(=O)N3CCCCC3)c[nH]2)c(OC)c1	none
O=C(c1c(F)cccc1F)N(Cc1ccccn1)C1CCCC1	KB-V1 cytotox 20.6µM
Cc1cc(C)c2nc(C)cc(N/N=C/c3ccc(O)cc3)c2c1	HepG2 tox 17.8µM, ATXN2 expr inh inconclusive, KB-V1 cytotox inconclusive, KB-3-1 tox inconclusive, S2 tox inconclusive, TGFb SMAD3 inh 20µM
Nc1ccc(Oc2cccc(Oc3ccc(N)cc3)c2)cc1	ATXN2 expr inh 1.78µM
CCCCCN1C=CC(=C2C(=O)c3ccccc3C2=O)C=C1	KB-V1 cytotox 9.2µM (no result: ATXN2 expr inh)
Cc1ccccc1N1CCN(S(=O)(=O)c2ccccc2)CC1	KB-V1 cytotox 21µM!, KB-3-1 tox inconclusive
COc1ccc(-c2cc(=O)oc3c(C)c(O)c(CN(C)C)cc23)cc1	KB-V1 cytotox 2.3µM (no result: S2 tox)
CS(=O)(=O)N(CC(O)CON=C1c2ccccc2-c2ccccc21)c1ccc(F)cc1 (stereo not given)	ATXN2 expr inh inconclusive, TGFb SMAD3 inh 17.8µM
COc1ccc(S(=O)(=O)N2CCCCC2)cc1NC(=O)CSc1ncnc2ccccc12	KB-V1 cytotox 21µM, S2 tox inconclusive
COc1ccc(O)c(CN2CCC3(CCC(CNC(=O)c4ccccc4)O3)CC2)c1 (stereo not given)	none (no result: HepG2 tox, ATXN2 expr inh, KB-V1 cytotox, KB-3-1 tox, TGFb SMAD3 inh)
O=C(Nc1nc2ccccc2[nH]1)c1ccc(Cl)c(S(=O)(=O)N2CCCC2)c1	ATXN2 expr inh inconclusive, KB-V1 cytotox 15µM, KB-3-1 tox inconclusive, TGFb SMAD3 inh inconclusive
CC(O)(c1ccccc1)c1nc(-c2cccc(F)c2)cs1 (stereo not given)	TGFb SMAD3 inh inconclusive
COc1ccc(-n2cc(C(=O)NCCc3ccc(C)cc3)c3ccccc3c2=O)cc1	TGFb SMAD3 inh inconclusive (no result: ATXN2 expr inh, KB-V1 cytotox, KB-3-1 tox, S2 tox)
CC1=C(C(=O)OCC2CCCO2)C(c2ccccc2OC(C)C)C2=C(CC(c3ccco3)CC2=O)N1 (stereo not given)	none
Cc1ccc(NC(=O)CN2C(=O)c3ccccc3Sc3ccc(C(=O)N4CCOCC4)cc32)c(Cl)c1	TGFb SMAD3 inh inconclusive (no result: ATXN2 expr inh, KB-V1 cytotox, KB-3-1 tox, S2 tox)
O=C1C(Cl)=C(Nc2ccc(O)cc2)C(=O)c2ccccc21	HepG2 tox 5.6µM, ATXN2 expr inh 16µM, KB-V1 cytotox inconclusive, KB-3-1 tox inconclusive, S2 tox 16µM, TGFb SMAD3 inh inconclusive
CCOC(CCn1c(SCc2ccc([N+](=O)[O-])cc2)nc2ccccc2c1=O)OCC	KB-V1 cytotox 3.7µM
O=C(Oc1c(-c2ccccc2)oc2ccccc2c1=O)c1ccccc1	KB-V1 cytotox 12µM, KB-3-1 tox inconclusive, TGFb SMAD3 inh inconclusive
CCCC(=O)NC(=S)Nc1c(C)cc(Br)cc1C	KB-V1 cytotox inconclusive, KB-3-1 tox 18.4µM
NC(Cc1ccccc1)c1csc(Nc2ccc(C(F)(F)F)cn2)n1 (stereo not given)	ATXN2 expr inh inconclusive, KB-V1 cytotox inconclusive, KB-3-1 tox inconclusive, TGFb SMAD3 inh inconclusive
CCN(CC)C(=O)c1cc2cc(Br)ccc2oc1=O	HepG2 tox 7.1µM, S2 tox inconclusive
COc1ccc(NC(=O)CC2C(=O)N(CCc3ccccc3)C(=S)N2Cc2cccnc2)cc1 (stereo not given)	ATXN2 expr inh inconclusive, KB-V1 cytotox 15µM, S2 tox inconclusive, TGFb SMAD3 inh inconclusive
CNc1ccc(/C=C2\C=Cc3ccccc32)cc1	TGFb SMAD3 inh inconclusive (no result: ATXN2 expr inh, S2 tox)
CC(=O)NC(c1ccc(N(C)C)cc1)c1cc(Cl)c2cccnc2c1O (stereo not given)	KB-V1 cytotox inconclusive, KB-3-1 tox 3.26µM, TGFb SMAD3 inh inconclusive (no result: ATXN2 expr inh)
c1ccc2c(c1)CCCN2	TGFb SMAD3 inh inconclusive (no result: ATXN2 expr inh, S2 tox)
CN(C)CC/C=C1/c2ccccc2Sc2c(O)cc(Cl)cc21	KB-V1 cytotox 15µM, KB-3-1 tox inconclusive, S2 tox inconclusive
CC(NC(=O)c1cc(-c2ccc3c(c2)OCO3)nc2ccccc12)C(C)(C)C (stereo not given)	KB-V1 cytotox 16µM, TGFb SMAD3 inh inconclusive
